Source: PubChem BioAssay (National Center for Advancing Translational Sciences (NCATS))
In the library only some 19% were active in any assay of this set; here they are far more common.
SW480 rerep: A quantitative high throughput screen for small molecules that induce DNA re-replication in SW480 colon adenocarcinoma cells; SW480 DNA re-replication, Hoechst DNA content imaging, 48 h; Potency, µM (doses to about 46.1 µM), without a hit: at the highest dose re-replication activation, hits mostly activators; 340,000 compounds, 1.8% hits; AID 624297, 2012; also: potency is read from the fitted curve at half-maximal effect; % of control where 0% means no effect; nearly all actives have a fitted effect of over 55% in size
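250 cells/well; 23 nL cpd via pin tool; 48 hr, 37 C, 5% CO2; Hoechst 40 min; imager read of total nuclear intensity, ex 405/em 500-530 nm.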
IL-1B inflam inh: qHTS for Inhibitors of Inflammasome Signaling: IL-1-beta AlphaLISA Primary Screen | AID 743279, 2014 | THP-1 LPS/ATP IL-1B secretion, AlphaLISA, 16 h; hits give low values | 360,000 compounds, 4.7% hits | activity change, % at 57.5 µM; in the data active = activity change below about -50%; inconclusive = mostly about -30% to -49%; also: % is scaled to controls: 0 for no effect and ±100 for the full control effect
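THP-1 cells pretreated 1 hr with compounds (up to 57.5 uM final), then stimulated with LPS (250 ng/mL final) plus ATP (1.25 mM final); secreted IL-1B measured by AlphaLISA after 16 hr, decreased signal indicating inhibition.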
BCR signal inh: qHTS Assay to Find Inhibitors of Chronic Active B-Cell Receptor Signaling | ABC-DLBCL IkBa-CBG/CBR reporter, luminescence ratio, 4 h | Potency, µM (titrated, usually from 46.1 µM), for inactives: at the top dose activity change, negative = inhibition, hits mostly inhibitors | 340,000 compounds, 0.05% hits | AID 493014, 2011; active = well fitted inhibition curve with a large enough effect in the signal ratio, with a control signal flat, not every such curve was filed as active; inconclusive = small, poorly fitted or top-dose-only effect, or effect the other way, or a change in a side signal; the % refers to the signal ratio;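 also: potency is read from the fitted curve at half-maximal effect; plate controls were basal doxycycline-induced cells for no effect and cells given 10 µM MG132 for full effect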
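Concentration-response series (up to 46 uM) were applied to TMD8 dual-reporter cells for 4 h at 37C with doxycycline. Green/red ratio, after filter-overlap correction, defined %Activity; red signal alone was normalised to basal cells and zero luminescence.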
MCF10A rerep: A quantitative high throughput screen for small molecules that induce DNA re-replication in MCF 10a normal breast cells. MCF 10A DNA re-replication, Hoechst nuclear intensity, 48 h. Potency, µM (titrated, usually from 46.1 µM), for the others: at the highest dose activity, positive = re-replication, usual class: activators. 350,000 compounds, 2.9% hits; also: potency is read from the fitted curve at half-maximal effect; % of control where 0% means no effect; nearly all actives have a fitted effect of over 50% in size
DT40 TDP1 no CPT: qHTS for Inhibitors of human tyrosyl-DNA phosphodiesterase 1 (TDP1): qHTS in cells in absence of CPT; DT40 Tdp1-/- hTDP1 cells, no CPT, ATP luminescence, 48 h; Potency, µM (top dose mostly 46.2 µM), for the others: top-dose activity change, negative = growth inhibition, most hits filed as inhibitors; 420,000 compounds, 15% hits; AID 686978, 2013; also: potency is read from the fitted curve at half-maximal effect; % is scaled to controls: 0 for no effect and ±100 for the full control effect; nearly all actives have a fitted effect of over 55% in size
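Chicken DT40 Tdp1-/- cells complemented with human TDP1, screened without camptothecin (DMSO vehicle only), 400 cells/well. Compounds pin-transferred, cells incubated at 37 °C for at least 48 hr. Growth read as ATP-dependent luminescence (CellTiter-Glo, 30 min at RT).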
DT40 TDP1 CPT: qHTS for Inhibitors of human tyrosyl-DNA phosphodiesterase 1 (TDP1): qHTS in cells in presence of CPT | Potency, µM (top dose mostly 46.2 µM), for the others: at the top dose activity change, negative = growth inhibition, most hits filed as inhibitors | 420,000 compounds, 12% hits | AID 686979, 2013 | chicken DT40 Tdp1-/-;hTDP1 cells + 20 nM CPT, ATP luminescence, 48 h; also: potency is read from the fitted curve at half-maximal effect; % is scaled to controls: 0 for no effect and ±100 for the full control effect; nearly all actives have a fitted effect of over 55% in size
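Chicken DT40 Tdp1-/- cells stably complemented with human TDP1 were seeded at 400 cells/well in medium containing 20 nM camptothecin, exposed to pin-transferred compounds, and grown at 37 °C for at least 48 hr. Viability was read as ATP luminescence.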
Active calls of the source: *; ? = inconclusive; nt = no result given; [ ] = remark or other dose. Unless noted, calls follow the shape of the dose curve; as a rule, active = well fitted curve in the direction sought with a large enough effect; inconclusive = small, poorly fitted or top-dose-only effect, or another doubt; inactive = no such curve, though single readings can be large; an effect the other way counts as inactive or inconclusive.

SMILES	SW480 rerep	IL-1B inflam inh	BCR signal inh	MCF10A rerep	DT40 TDP1 no CPT	DT40 TDP1 CPT
COc1ccc(NS(=O)(=O)c2cc3[nH]c(=O)c(=O)[nH]c3cc2C)cc1OC	nt	nt	4%	nt	-8%	2%
COc1ccc(B(O)O)cc1	nt	nt	nt	nt	-1%	-10%
CCN(Cc1ccncc1)C(=O)c1ccccc1NS(=O)(=O)c1ccc(Br)cc1	-13%	33	?	0%	-19%	-21%
COc1ccc(CNC(=O)CNS(=O)(=O)c2cccs2)cc1	1%	-8	-6%	3%	10%	3%
O=C(COc1ccccc1F)Nc1ccc(S(=O)(=O)N2CCCC2)cc1	1%	-14	-3%	0%	-23%	?
CCCc1nc2ccc(C)cn2c1Cc1cccc(F)c1	nt	23	nt	nt	?	?
CCOC(=O)[C@H]1[C@H]2COc3cc(OC)ccc3[C@@H]2N2C(=O)c3cc(OC)c(OC)cc3NC(=O)[C@@]12C	-4%	-14	-13%	66%	?	-18%
COc1cccc(C(=O)N2CCN(Cc3ccccc3Br)CC2)c1	1%	3	-11%	7%	?	?
NC(Cc1ccc(Cl)cc1)c1csc(NC(=O)Nc2ccccc2)n1 (configuration not stated)	nt	-29	nt	nt	15µM*	13µM*
Cc1ccc(C(=O)Nc2ccc(S(=O)(=O)N3CCOCC3)cc2)cc1	-4%	-15	-5%	-51%	-38%	-5%
CC(=O)c1c(C)[nH]c(C(=O)CN2CCN(S(=O)(=O)c3ccc(C(C)C)cc3)CC2)c1C	24%	2	6%	-3%	10µM*	15µM*
O=C(c1ccc(Cl)c(S(=O)(=O)N2CCCCC2)c1)N1CCCC1	1%	17	0%	22%	-14%	-16%
C[C@H](CO)N1C[C@H](C)[C@@H](CN(C)S(=O)(=O)c2cn(C)cn2)Oc2c(NS(=O)(=O)c3cccs3)cccc2C1=O	?	27	?	9%	-1%	-2%
O=C(C[N+]12CCCc3cccc(c31)CCC2)c1ccccc1	nt	nt	nt	nt	10µM*	?
Cc1cc(Nc2ccc([N+](=O)[O-])cc2)c2ccccc2n1	71%	-80*	-15%	2.6µM*	18µM*	16µM*
CC(=O)C1=C(C)Nc2ncnn2C1c1cccc(Br)c1 (configuration not stated)	-4%	13	1%	-13%	-26%	6%
CC(=O)n1cc([C@@H]2C=C(C(=O)N3CCN(Cc4ccc5c(c4)OCO5)CC3)O[C@H](OCCCCO)C2)c2ccccc21	1%	-52*	-28%	?	?	?
O=C(COc1ccc(Br)cc1)NNC(=O)c1cc(S(=O)(=O)N2CCOCC2)ccc1Cl	-2%	15	nt	1%	0%	-4%
CN(C)S(=O)(=O)c1ccc(C(=O)Nc2ccc(-n3nncc3-c3ccccc3)cc2)cc1	nt	nt	?	nt	15µM*	21µM*
Cc1cc(S(=O)(=O)c2ccc([N+](=O)[O-])cn2)ccc1Br	2%	-106*	nt	?	0.33µM*	0.33µM*
O=C(O)CCC(=O)N1N=C(c2ccc(Br)cc2)CC1c1ccc(Br)cc1 (configuration not stated)	-3%[1.84 µM]	-6	4%	-11%	-16%	-12%
Cc1cccc(Nc2c3c(nc4ncnn24)CCC3)c1	-175%	25	3%	1%	?	-28%
COc1ccc(NC(=O)c2c(C)oc3ccc(O)c(CN4CCC(C)CC4)c23)cc1Cl	nt	nt	nt	nt	?	9.2µM*
COc1cc(C(=O)N2CCCC(c3cc(C(=O)NCc4ccc(F)cc4)no3)C2)cc(OC)c1C (configuration not stated)	nt	-27	nt	nt	?	23µM*
